ALR H2O2 inh – inhibitors of human sulfhydryl oxidase ALR; purified ALR, DTT oxidation, H2O2 HRP-luminol luminescence; inhibition, % (test concentration not listed); 290,000 compounds, 3.8% hits;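 active = mean replicate inhibition above about 79%, with every replicate also reaching it, limit read from the data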
Target sequence (P55789 whole entry, looked up): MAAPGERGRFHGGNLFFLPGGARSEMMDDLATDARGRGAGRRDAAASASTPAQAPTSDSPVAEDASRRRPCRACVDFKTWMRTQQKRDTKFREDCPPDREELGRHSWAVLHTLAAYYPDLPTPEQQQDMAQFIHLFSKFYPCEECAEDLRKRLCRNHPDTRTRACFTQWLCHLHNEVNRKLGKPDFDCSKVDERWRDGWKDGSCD
CHT PAM – human CHT allosteric activation | AID 488977 | CHT-expressing cells, membrane potential dye, choline EC20; hits give high values; LV-AA mutant CHT in HEK293 cells | 310,000 compounds, 0.49% hits | Q9GZV3 | B-score at 10 µM;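 active = initial fluorescence not abnormally high and integrated response B-score, plate-corrected, over 3 SD above library mean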
CHT block – human CHT choline transport inhibition; AID 488975; B-score at 10 µM; CHT-expressing cells, membrane potential dye, choline response; hits give low values; 310,000 compounds, 0.86% hits;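 active = B-score over 3 SD under the library average, and starting fluorescence ratio not unusually high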;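 note: choline stimulus applied at its EC90 after an EC20 pre-addition; B-score computed on integrated fluorescence ratio after choline addition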
PREPL inhibitor – inhibitors of human prolyl oligopeptidase-like enzyme PREPL. Q4J6C6. recombinant PREPL, fluorescence polarization activity-based probe. inhibition, % at 5.96 µM. 320,000 compounds, 0.68% hits. AID 2751; in the data active = inhibition above about 43%;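 note: 0% = enzyme with DMSO and 100% = wells lacking enzyme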
AI-2 QS mod – modulators of Vibrio harveyi AI-2 quorum sensing system; activity change, % at 7.5 µM; 300,000 compounds, 0.4% hits; AID 2094; Vibrio harveyi JMH597 AI-2 luminescence/OD600 ratio, 9 h; hits give low values; strain lacks LuxN and CqsS sensors; 0 = neutral-control median; in the data active = activity change below about -75%, passing the limit was not always enough;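 note: luminescence divided by OD600 gain over 9 h not by final OD600 alone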
Starred values were filed as active, the others as inactive; i = inactive; ? = inconclusive; . = no result given. Compounds with a hit are over-represented: about 5% of the library has one in this group of screens.

SMILES	ALR H2O2 inh	CHT PAM	CHT block	PREPL inhibitor	AI-2 QS mod
N#CCCN(Cc1ccccc1)C(=S)NC(=O)c1ccccc1	98.4*	i	i	-1.8	20.1
C/C(=N/NC(=O)CSc1nc2ccccc2n1C)c1ccc(O)cc1	99.0*	i	i	3.6	11.6
CN1C(=O)/C(=C/c2ccc(O)c([N+](=O)[O-])c2)NC1=S	45.7	i	i	1.3	22.7
CC(=O)Nc1ccc(SCC(=O)N(C)CC(=O)Nc2ccccc2Cl)cc1	97.9*	.	.	10.2	.
Clc1ccc(/C=N\Nc2ccccc2)cc1	98.6*	i	i	0.6	12.8
COc1ccc(N(C(=O)c2ccco2)C(C(=O)NC2CCCC2)c2cccs2)cc1OC (centres undefined)	-34.2	i	i	4.6	-4.3
COc1ccc([N+](=O)[O-])cc1N(CC(=O)N1CCOCC1)S(C)(=O)=O	-4.6	i	i	2.2	16.6
COc1ccc(C(=O)N/N=C(\Cc2ncc[nH]2)c2ccccc2)cc1	86.8*	i	i	-4.9	5.6
Cc1ccnc(NC(c2ccccn2)c2c(C)[nH]c3ccccc23)c1 (centres undefined)	98.1*	i	i	-9.4	12.1
Cc1ccc(S(=O)(=O)NNC(=S)Nc2cccc(F)c2)cc1	98.8*	i	i	19.4	26.6
Cc1cccc2c1cnn2C(=O)CCC(=O)N1CCC(C)CC1	8.6	i	i	-1.4	-49.0
O=C(O)c1ccc(N/N=C/c2cccc(F)c2)cc1	.	i	i	3.0	-78.7*
O=C1CC2(CCN(C(=O)c3cccc(Cl)c3)CC2)Oc2ccccc21	-2.7	i	i	34.3	9.2
COc1c(/C=C2\SC(=Nc3ccccc3Cl)NC2=O)cccc1[N+](=O)[O-]	57.3	i	i	16.0	1.8
COc1ccc(NC(=O)COC(=O)CCCC2=NS(=O)(=O)c3ccccc3N2)cc1Cl	-3.7	i	i	-3.1	16.4
COC(=O)c1ccc(CN2CCC(Oc3cccc(C(=O)N4CCOCC4)c3)CC2)cc1	0.5	i	i	11.4	30.1
CSC1=N/C(=C\c2ccc(Cl)cc2)C(=O)N1N(C)C	-2.2	i	i	-1.1	.
Cc1[nH]c2ccccc2c1-c1csc(NC(=O)CN2CCOCC2)n1	-6.1	i	i	3.1	28.1
CCOCCCn1c(=S)[nH]c2cc(C(=O)N3CCN(c4ccccc4)CC3)ccc2c1=O	10.2	i	i	-2.8	8.6
CN1CCN(S(=O)(=O)c2ccc(Oc3ccc(F)cc3Br)nc2)CC1	.	i	i	7.6	18.6
COc1cccc(C=O)c1OC(=O)N1CCOCC1	.	i	i	20.2	-1.7
O=C1OCCN1/N=C/c1ccc([N+](=O)[O-])o1	-16.1	i	i	-0.3	?
CN(C)c1ccc(-c2ccc([C@H]3[C@@H]4C=CCC[C@@]4(C)C(=O)N3Cc3ccccc3)c(F)c2)cc1	.	i	i	1.5	10.8
CC1CCN(S(=O)(=O)c2cn(CC(=O)N3CCN(c4cccc(C(F)(F)F)c4)CC3)cn2)CC1	-15.1	i	i	13.0	23.8
Cc1ccc(S(=O)(=O)Nc2c(C(=O)O)[nH]c3ccccc23)c(C)c1	98.4*	i	i	-5.1	5.9
SMILES	ALR H2O2 inh	CHT PAM	CHT block	PREPL inhibitor	AI-2 QS mod
O=C(CSc1nc(NS(=O)(=O)c2ccccc2)cc(=O)[nH]1)Nc1ccc(F)cc1	98.4*	i	i	-10.0	0.9
CCCCNC(=O)c1onc(CSc2ccc(C)c(C)c2)c1C(=O)O	98.1*	i	i	-0.5	8.1
CN(C1CCCCC1)S(=O)(=O)c1ccc2c(c1)c(=O)c(C(=O)NCCCN1CCCC1)cn2C	-19.0	i	i	-0.1	22.4
Cc1cc(C)nc(NN2C(=O)/C(=C/c3ccc(O)cc3)SC2=S)n1	99.3*	i	i	-14.1	-5.3
CCN(c1ccccc1)S(=O)(=O)c1ccc(Cl)c(C(=O)N(CC2CCCO2)C2CCS(=O)(=O)C2)c1 (centres undefined)	-4.3	i	i	4.6	-1.4
CC(=O)Nc1ccc(SCC(=O)Nc2ccc3c(c2)OCCO3)cc1	97.9*	.	.	6.8	.
CCOc1ccccc1Nc1nc2ccccc2[nH]1	96.4*	i	i	-2.7	5.9
CCC(=O)N1CCc2cc(S(=O)(=O)CCC(=O)Nc3cccc(F)c3)ccc21	97.9*	i	i	19.3	27.2
CCC(C)NC(=O)Cn1nc(Cc2ccncc2)c2ccccc2c1=O (centres undefined)	-2.1	i	i	-4.5	12.5
CCN(CC)c1ccc(NS(=O)(=O)c2ccc(OC)cc2)cc1	99.0*	i	i	4.2	11.1
Cc1cc(C)c(S(=O)(=O)Nc2ccccn2)c(C)c1	-3.7	i	i	-2.8	16.6
CCSc1nnc(NC(=O)c2cccc(S(=O)(=O)N(C)c3ccccc3)c2)s1	94.2*	i	i	16.6	16.9
COCCNC(=O)/C(C#N)=C/c1c(N2CCCCCC2)nc2c(C)cccn2c1=O	18.3	i	i	4.9	10.3
O=C(CSc1nnc(-c2cccnc2)o1)Nc1nccs1	99.3*	i	i	13.9	6.4
COc1ccc(CC(=O)Nc2ccccc2N2CCCC2)cc1OC	97.8*	i	i	12.2	0.2
Cc1ccc(/C=C2/SC(=S)N(CCCC(=O)Nc3cc([N+](=O)[O-])ccc3O)C2=O)cc1	0.0	i	i	1.9	14.3
COc1ccc(N2CCN(c3ccc(N)cc3C#N)CC2)cc1	86.4*	i	i	19.3	10.8
COc1nc(N=C(N)N)nc2ccc(C)cc12	-7.2	7.44*	i	15.5	29.2
C=CCn1c(-c2sccc2C)n[nH]c1=S	94.8*	i	i	10.3	6.0
O=C(Nc1ccc(S(=O)(=O)Nc2ccccn2)cc1)c1cccc(Br)c1	.	i	i	2.1	-81.2*
Cc1cccc(/C=N/NC(=O)Cc2ccc(Cl)cc2)c1O	.	i	i	-1.5	-71.3
O=C(O)c1[nH]c2ccccc2c1NS(=O)(=O)c1ccc(F)cc1	94.4*	i	i	-7.8	17.8
O=C(/C=C/c1cccc([N+](=O)[O-])c1)c1ccc2c(c1)OCCO2	95.8*	i	i	1.0	10.4
Cc1ccc(/C=C2\SC(=S)N(/N=C/c3cc([N+](=O)[O-])ccc3O)C2=O)o1	98.1*	i	i	16.7	18.5
COc1ccccc1N(Cc1ccccc1)S(=O)(=O)c1cccc(C(=O)NC2CC(C)(C)NC(C)(C)C2)c1	-7.8	i	i	-0.8	2.3
O=C1CC(c2ccc(O)c(O)c2)Oc2c1ccc(O)c2O (centres undefined)	98.5*	i	i	40.1	.
CC(=O)c1ccc(-c2ccc(C(=O)N(C)c3c(N)n(Cc4ccccc4)c(=O)[nH]c3=O)o2)cc1	-5.2	i	i	-14.2	11.8
COC(=O)Cc1[nH]nc2c1C(c1cc(OC)c(OC)c(OC)c1)C(C#N)=C(N)O2 (centres undefined)	.	i	i	0.1	16.0

Screens from PubChem.
